Compound activity: PubChem BioAssay, National Center for Advancing Translational Sciences (NCATS)
Casp1 inh: allosteric or competitive inhibitors of human caspase-1. P29466. Caspase-1 enzyme, Ac-WEHD-AFC fluorogenic rate. Potency, µM (series often up to 57.5 µM), inactives show at the top dose activity change, negative = inhibition, usual class: inhibitors. hit rate 0.03% among 75,000;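 further: plate controls were vehicle for no effect and no substrate for full effect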
ERK AVP block: vasopressin-driven ERK pathway inhibition | HEK293-V1b, vasopressin-stimulated pERK AlphaScreen | Potency, µM (top dose mostly 57.5 µM), without a hit: at the highest dose activity, negative = inhibition, usual class: inhibitors | hit rate 0.99% among 72,000 | AID 995; further: on the % scale 0 is the no-effect control and ±100 the full control effect; nearly all actives have a fitted effect of over 55% in size
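qHTS, compounds titrated on V1b-expressing HEK293 cells. Preincubation 30 min at 37C, vasopressin 25 nM for 5 min, lysis 10 min, bead incubation 5 hr at room temperature.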
HEK293 cAMP cs: parental HEK293 cAMP activation (counter-screen). parental HEK293 CNG cAMP sensor, membrane potential fluorescence. Potency, µM (top dose mostly 57.1 µM), for the others: at the highest dose activation, most hits filed as activators. hit rate 2.5% among 73,000. AID 938; further: % of control where 0% means no effect; nearly all actives have a fitted effect of over 55% in size
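Parental HEK 293 cells stably expressing a cAMP-gated CNG channel were loaded with membrane potential dye containing 100 uM RO 20-1724 for 60 min. Compound added for 30 min; depolarization read as fluorescence intensity at 590 nm.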
TSHR ag: activates the human thyroid stimulating hormone receptor. P16473. Potency, µM (doses to about 57.1 µM), inactives show at the highest dose activation, hits mostly activators. hit rate 0.48% among 73,000. HEK293-CNG-TSHR cells (CNG channel as cAMP sensor), membrane potential dye, cAMP; active means well fitted activation curve with a large enough effect in the main read-out, with a control signal flat, not every such curve was filed as active; inconclusive means small, poorly fitted or top-dose-only effect, or a change in a side signal; inactive means no such curve, though single readings can be large or run the other way; % of control where 0% means no effect;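 further: the control signal comes from parental cells without the receptor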
Target sequence (P16473 whole entry, looked up): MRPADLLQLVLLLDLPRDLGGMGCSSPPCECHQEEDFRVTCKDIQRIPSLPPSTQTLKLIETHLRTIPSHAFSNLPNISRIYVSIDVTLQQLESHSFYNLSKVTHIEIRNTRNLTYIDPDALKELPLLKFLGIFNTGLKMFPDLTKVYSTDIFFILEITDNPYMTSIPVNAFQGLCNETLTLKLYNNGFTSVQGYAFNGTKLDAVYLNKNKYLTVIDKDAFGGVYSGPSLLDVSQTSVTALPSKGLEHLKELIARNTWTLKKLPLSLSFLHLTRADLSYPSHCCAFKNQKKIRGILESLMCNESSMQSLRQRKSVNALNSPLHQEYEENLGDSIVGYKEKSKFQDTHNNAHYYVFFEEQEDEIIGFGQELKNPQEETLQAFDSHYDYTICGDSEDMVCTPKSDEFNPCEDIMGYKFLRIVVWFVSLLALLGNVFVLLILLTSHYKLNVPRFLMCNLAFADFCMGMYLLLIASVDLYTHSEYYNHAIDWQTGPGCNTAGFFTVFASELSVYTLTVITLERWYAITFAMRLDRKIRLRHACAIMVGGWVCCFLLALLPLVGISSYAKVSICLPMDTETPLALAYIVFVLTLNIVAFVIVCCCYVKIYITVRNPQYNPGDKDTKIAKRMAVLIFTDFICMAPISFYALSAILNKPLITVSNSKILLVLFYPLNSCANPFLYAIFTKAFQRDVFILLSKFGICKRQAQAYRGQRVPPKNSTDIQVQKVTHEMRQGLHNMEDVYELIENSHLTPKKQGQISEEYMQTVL
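HEK 293 cells stably expressing TSHR and a modified CNG channel, with CNG-only parental cells as counterscreen, were preloaded 60 min at room temperature with membrane potential dye containing 100 uM RO 20-1724. Compound exposure was 30 min, and depolarization was read as fluorescence at 590 nm.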
Caspase-7 inhib: caspase-7 (human) inhibition, allosteric or competitive; P55210; recombinant caspase-7, Ac-DEVD-AFC fluorescence rate; Potency, µM (highest dose often 57.5 µM), for the others: at the highest dose activity change, negative = inhibition, usual class: inhibitors; hit rate 0.02% among 75,000; active means well fitted inhibition curve with a large enough effect in the main read-out, with a control signal flat, not every such curve was filed as active; inconclusive means small, poorly fitted or top-dose-only effect, or a change in a side signal; further: % of control where 0% means no effect
15-hLO inh: 15-hLO (ALOX15) enzyme inhibition; P16050; purified 15hLO-1, xylenol orange hydroperoxide absorbance; Potency, µM (top dose mostly 57.1 µM), inactives show top-dose activity change, negative = inhibition, most hits filed as inhibitors; hit rate 1.4% among 74,000; AID 887; further: on the % scale 0 is the no-effect control and ±100 the full control effect; nearly all actives have a fitted effect of over 55% in size
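Purified human 15hLO-1 (40 nM final) in 25 mM Hepes pH 7.5, 0.01% Triton X-100 was preincubated with compound 15 min at room temperature, then reacted 6 min with 50 uM arachidonic acid; hydroperoxide detected by Fe-XO, 573/405 nm absorbance ratio.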
* = called active by the depositor; ? = inconclusive; · = no result given; ! = not active in a repeat; [ ] = dose if it differs, or a comment. Rows were chosen to be rich in hits. Some 4.8% of all compounds tested hit in one or more screens of this group. Unless noted, the call rests on the fitted dose curve; in most records, active means well fitted curve in the direction sought with a large enough effect; inconclusive means small, poorly fitted or top-dose-only effect, or another doubt; inactive means no such curve, though single readings can be large; an effect the other way counts as inactive or inconclusive. Potency means the concentration at half of the fitted maximal effect.

SMILES | Casp1 inh | ERK AVP block | HEK293 cAMP cs | TSHR ag | Caspase-7 inhib | 15-hLO inh
Cc1ccc(-c2nc3cnccn3c2Nc2ccc3c(c2)OCCO3)o1 | 4% | ? | -9% | -24% | -1% | 25µM*
Cc1cccc(OCc2nc(C#N)c(N3CC(C)CC(C)C3)o2)c1 (stereo not given) | -1% | -14% | 6.3µM* | ? | -4% | -9%
COc1ccc(N2CCN(Cc3nc4c(c(=O)n(C)c(=O)n4C)n3Cc3ccccc3C)CC2)cc1 | -1% | · | 4% | 10µM* | -2% | ?
CCOC(=O)c1c(-c2ccc(C)o2)csc1NC(=O)CN1CCN(CC)CC1 | -1% | -2% | 22% | 2% | 1% | -22%
COc1cc(C(=O)O)ccc1OC(C)=O | 0% | -10% | ? | ? | -1% | 10%
CCNc1ncc2nc(-c3cccs3)c(=O)n(CCC#N)c2n1 | · | 5µM* | 15% | -3% | ? | -26%
COc1ccccc1-n1nc(C(=O)Nc2ccc3c(c2)OCO3)c2ccccc2c1=O | -1% | -1% | 25% | 11% | -2% | -8%
O=C(CSc1nnc(COc2ccccc2)n1Cc1ccco1)Nc1ccc2c(c1)OCCO2 | -2% | -23% | 15% | 20µM* | 0% | -20%
O=C(Nc1ccccc1)C1=C(O)CC(c2ccco2)CC1=Nc1ccccc1 (stereo not given) | -5% | 27% | 17% | 7% | -9% | 3.2µM*
O=C(OCC#CCSc1nc2ccccc2s1)c1ccco1 | -1% | 20% | 11% | 39% | 0% | -1%
CC(C)NC(=O)N1CCCC2(CCN(S(=O)(=O)c3ccccc3)CC2)C1 | -3% | 5% | ? | ? | 0% | 3%
CN1CCc2c(sc3c2C(=O)NC(c2ccc(-c4cccc(Cl)c4)o2)N3)C1 (stereo not given) | · | 1% | -10% | -21% | ? | 2.5µM*
CCN1C(=O)[C@@H]2[C@H]3C(=CC[C@H]2C1=O)C(=O)[C@H]1OC1[C@H]3O (stereo not given in full) | -10%[11.5 µM] | 29%[11.5 µM] | 6%[11.4 µM] | -8%[11.4 µM] | -14%[11.5 µM] | -2%[11.4 µM]
CSCCC(Nc1ncnc2ccc(Br)cc12)C(=O)O (stereo not given) | -1% | -17% | 2µM* | ? | 2% | 20%
O=S(=O)(c1ccc(F)c2ccccc12)N1CCCCC1 | 1% | 25% | 32µM* | ? | -1% | 3%
Cc1ccc2c(c1)CCCN2C(=O)Nc1ccc2c(c1)OCO2 | -4% | -14% | 3% | 3% | -6% | 20µM*
Cc1ccc2[nH]c(=S)cc(C)c2c1 | -3% | -13% | 20% | 10% | -5% | 3.2µM*
Cc1ccc(Cn2c(=S)[nH]c3ccc(N4CCOCC4)cc3c2=O)o1 | · | 32% | -6% | -5% | ? | 16µM*
O=c1c2ccccc2nc(-c2ccco2)n1/N=C/c1ccco1 | 0% | -26% | 2% | 26% | -2% | 1%
COc1cc(CO)cc(-c2cc(CO)cc(OC)c2OC)c1OC | -4% | 28% | 1% | 1% | -1% | 6%
CCSc1nnc(-c2cccc(S(=O)(=O)N(C)C)c2)n1-c1cc(OC)ccc1OC | 1% | 11% | 5µM* | ? | 0% | 11%
O=C(COc1ccc(Cl)cc1Cl)N1CCCCCC1 | -5% | -13% | 4µM* | ? | -1% | -7%[11.4 µM]
CCC1CCCCN1C(=O)Cn1c(C(=O)OC)cc2ccsc21 (stereo not given) | -1% | -9% | 25µM* | ? | -2% | 2%
CCCCn1c(CN2C(=O)c3ccccc3C2=O)nc2ccccc2c1=O | -1% | -20% | 10% | 20µM* | 0% | -22%
CCOC(=O)C1CCN(c2ncnc3c2[nH]c2cccc(OC)c23)CC1 | -3% | -21% | -9% | -26% | 0% | -16%
SMILES | Casp1 inh | ERK AVP block | HEK293 cAMP cs | TSHR ag | Caspase-7 inhib | 15-hLO inh
Nc1nc(N)nc(CCCCc2nc(N)nc(N)n2)n1 | · | · | 8%[11.4 µM] | -4%[11.4 µM] | · | ·
O=C(COC(=O)c1ccccc1Oc1ccccc1)NCc1ccco1 | -4% | ? | ? | ? | -6% | 13µM*
COc1ccc(OCCSc2nnnn2C2CCCCC2)cc1 | -3% | 4% | ? | ? | -1% | 5%
Cc1cnc(CNc2ccnc(-c3c(C)noc3C)n2)cn1 | -4% | 4% | 13% | 11% | -1% | -19%
CC(=O)c1ccc2c3c(ccc(O)c13)CC2 | -2% | 32µM* | -6%[11.4 µM] | -19%[11.4 µM] | -1% | ?
COc1cccc2[nH]c3c(N4CCCCC4)ncnc3c12 | -3% | 20µM* | 5% | 3% | -1% | -2%
CCn1c(C(=O)N2CCCC(C(=O)O)C2)cc2sccc21 (stereo not given) | -1% | -1% | 3% | 9% | 0% | 0%
CCOc1ccc(-c2nn3c(-c4ccccc4)nnc3s2)cc1 | -2% | -20% | ? | ? | -2% | -19%
COc1cccc(Oc2c(C)oc3c(CN4CCOCC4)c(O)ccc3c2=O)c1 | 0% | -4% | 14% | 3% | -1% | 10%
Cc1ccc(NC(=O)Cc2nc(CSc3nnc(-c4ccc5c(c4)OCO5)o3)cs2)cc1 | -1% | 14% | 26% | 13% | -2% | -18%
CCNc1ncc2nc(-c3ccc(OC)cc3)c(=O)n(Cc3ccc(F)cc3)c2n1 | · | 7% | ? | ? | ? | 3%
N#CCSc1nc2c(c(C3CC=CCC3)c1C#N)CCC2 (stereo not given) | -3% | 15% | 10µM* | ? | -3% | ?
O=C(c1csnn1)N1CCC[C@@]2(CCN(c3ccncc3)C2)C1 | -4% | -13% | 5% | 2% | 0% | 2%
COc1cc(OC)c2c(c1)OC(c1ccccc1)CC2=O (stereo not given) | 0% | ? | · | · | -1% | -4%[25.6 µM]
CC(=O)c1c(C(C)=O)c(C)n(NC(=O)c2cccnc2)c1C | 1% | ? | 4µM* | ? | 0% | -17%
CCCSc1nnc(-c2cccc(S(=O)(=O)N(C)C)c2)n1-c1cc(OC)ccc1OC | -2% | -2% | 7.9µM* | ? | 1% | 3%
Cc1nn(-c2ccccc2)c2nc(-c3ccncc3)cc(C(=O)NCc3ccco3)c12 | -5% | -15% | ? | ? | -8% | 25µM*
CCC(C)(C(=O)NC1CCCCC1)N(Cc1ccco1)C(=O)c1ccc2c(c1)OCO2 (stereo not given) | 1% | -16% | 7.9µM* | ? | 0% | 2%
CN(C)c1ccc(-c2nn3c(C4CCCCC4)nnc3s2)cc1 | 0% | -19% | 14% | · | -10% | 14%
CCn1c(SCC(=O)Nc2cccc(NC(C)=O)c2)nnc1C(C)C | -1% | -17% | 6% | 0% | -1% | -8%
